The structures appear in SMILES notation. In all, about 290,000 compounds went through this assay and about 3,300 (1.1%) were called active. The list comes from a sample in which actives are over-represented; it also holds similar structures and randomly drawn compounds. Values without a mark were called inactive. Cut-off read from the data, not from the text of the source: active = binding response below about 67% or above about 130%; inconclusive = no clear call, values can overlap the other calls; inactive = in between.

This experiment deals with Mitogen-activated protein kinase kinase kinase 2 (Homo sapiens) (UniProt Q9Y2U5). Nature of the experiment: modulators of MEK5 binding to wildtype MEKK2, primary screen, biochemical, multiplex bead flow cytometry, Alexa488-MEK5 (AID 1531). The note with it: Alexa488-MEK5 binding to MEKK2 WT, at 10 µM, actives lie on both sides. For orientation: Flow cytometry measures light scatter and fluorescence of single cells or particles in a stream.
For `CC(Sc1nnc(CNC(=O)c2ccccc2F)n1C)C(=O)Nc1nccs1` (stereo unspecified), the binding response (% of control) is 101%. Next, `COc1ccc(Nc2ncnc3sc(C)cc23)cc1`: 105%.

In the case of `CSc1ccc(/C=N/N2CCN(Cc3ccccc3Cl)CC2)cc1`, the binding response (% of control) is 99%. To `Cc1nc(/N=C(\N)NC(=O)NC2CCCCC2)nc2ccccc12` belongs 108%; to `COc1ccc2c(c1)c(C(=O)N/N=C/c1cccs1)c(C)n2C`, 99%; to `Cc1ccc(C2CC(c3cccc(NS(C)(=O)=O)c3)=NN2S(C)(=O)=O)cc1` (stereo unspecified), 20% (active).

As for `COc1cccc(CNC(=O)C2CC(=O)N(C3CCCCCCC3)C2)c1` (stereo unspecified), the binding response (% of control) was 94%. Take `COC(=O)c1[nH]c2cccc(C)c2c1NC(=O)CN1CCCc2ccccc21`: the binding response (% of control) was 18% [inhibitor] (active).

Take `CCCC/S(C)=N/S(=O)(=O)c1ccc(C)cc1` (stereo unspecified): the binding response (% of control) is 102%.

In the case of `CCN1C(=NCc2ccc(OC)cc2)N[C@@H](CCc2ccccc2)[C@H](C(=O)NCc2ccc(OC)cc2)[C@H]1C`, the binding response (% of control) is 139% (active). Consider `COc1ccc(SCCN2CCN(CC(C)C)CCC2=O)cc1`, for which the binding response (% of control) is 131%. On to `Cc1cccc(NC(=O)c2cc([N+](=O)[O-])ccc2N2CCN(C)CC2)c1`, for which the binding response (% of control) is 101%. To `COc1ccc(CNc2nc3c(c(=O)[nH]c(=O)n3C)n2Cc2ccccc2)cc1` belongs 109%. Turning to `COc1ccc(C2=NN(C(=O)c3ccccc3C(=O)O)C(c3ccccc3O)C2)cc1` (stereo unspecified), the binding response (% of control) is 100%.

For `Cc1c(CN2CCC(CO)(CCOc3ccccc3)CC2)[nH]c2ccc(Cl)cc12`, the binding response (% of control) is 227% (active). Next, `O=[N+]([O-])c1ccc(N=Cc2c(O)ccc3ccccc23)cc1`: 95%; `CC1(OC(=O)C2CCCC2)C(=O)C=C2C=C(c3ccc(C#N)cc3)OC=C2C1=O` (stereo unspecified): 90%. For `Cc1ccccc1NC(=O)NCC1CCN(Cc2cccc(Cl)c2)CC1`, the binding response (% of control) was 104%.

`O=C1NCC(=O)N(Cc2ccccc2)/C1=C/c1ccccc1`: the binding response (% of control) is -4% [inhibitor] (active). On to `O=S(=O)(Cc1nnnn1-c1ccccc1)c1ccccc1`, for which the binding response (% of control) was 108%. To `CCOC(=O)c1cc(-c2nnc(-c3cc(OC)c(OC)c(OC)c3)o2)c(C)nc1C` belongs 104%; to `CN(Cc1ccccc1)C(=O)C(=O)c1cn(CC(=O)N2CCCC2)c2ccccc12`, 106%. With `COc1ccc(NC2CCCN(C(=O)c3ccncc3)C2)cc1` (stereo unspecified), the binding response (% of control) was 97%. To `O=C(/C=C/c1ccccc1Cl)Nc1ccc(S(=O)(=O)Nc2ncccn2)cc1` belongs 92%; to `CCCn1c(C)cc(/C=C(\C#N)C(=O)OCC(=O)Nc2cc(OC)c(OC)c(OC)c2)c1C`, 106%. Regarding `CCCC1=Nc2cc(C(=O)NCc3ccco3)ccc2Sc2ccccc21`, the binding response (% of control) was 98%.

Take `COC(=O)CCCC1=CC2=CC(=O)C(C)(OC(=O)c3cccs3)C(=O)C2=CN1CC1CC1` (stereo unspecified): the binding response (% of control) was 87%.

Take `CC1CCC2CCCCC2N1C(=O)c1cc([N+](=O)[O-])cc([N+](=O)[O-])c1` (stereo unspecified): the binding response (% of control) is 97%.

For the compound `CCn1cc(CN2CCC(C(=O)Nc3cccc(-c4cccc(Cl)c4)c3)CC2)c(C)n1`, the binding response (% of control) is 166% (active).

As to `COCCNC(=O)CSc1nc2sccc2c(=O)n1-c1ccccc1`, the binding response (% of control) is 101%.

Consider `OCC1(CCOc2ccccc2)CCN(Cc2cn[nH]c2-c2ccccc2)CC1`, for which the binding response (% of control) is 94%.

For the compound `COc1ccc(C2CC(c3cccs3)=NN2c2ccccc2)cc1` (stereo unspecified), the binding response (% of control) is 81%.

As to `O=C(NC(=S)NC1CCCCC1)c1ccc(Cl)cc1`, the binding response (% of control) was 103%. On to `O=C(CSc1ccc(-c2ccccn2)nn1)Nc1ccccc1`, for which the binding response (% of control) was 110%.

On to `Cc1c(C)n(Cc2ccc(Cl)cc2)c2ccc(C(=O)NCCCN3CCOCC3)cc12`, for which the binding response (% of control) was 138% (active). For `S=C(NCc1ccc(Cl)cc1)NC1CCCCC1`, the binding response (% of control) was 106%. Next, `O=C(Cn1cnc2ccccc21)Nc1ccccc1-c1ccccc1`: 115%. Turning to `CC(=O)N[C@H]1[C@H]([C@H](O)[C@H](O)CO)OC(C(=O)O)=C[C@@H]1O`, the binding response (% of control) is 106%. To `Cn1ccnc1-c1nnn(-c2ccc(F)cc2)n1` belongs 97%; to `COC(=O)c1ccc(Nc2ncnc3sccc23)cc1`, 102%; to `CCOC(=O)CCc1c(C)c(C#N)c2[nH]c3ccccc3n2c1=O`, 106%. `CCCCOC(=O)c1ccc(N2C(=O)CC(N3CCN(C/C=C/c4ccccc4)CC3)C2=O)cc1` (stereo unspecified): the binding response (% of control) was 176% (active).

Consider `CCCc1nnc(SCC(=O)N2C(C)CCCC2C)n1CC` (stereo unspecified), for which the binding response (% of control) is 812% (active). `CC(C)c1ccc2oc(=O)cc(CN3CCN(Cc4ccccc4)CC3)c2c1`: the binding response (% of control) was 115%. Next, `O=C(NCC1CCN(Cc2ccccc2Cl)CC1)Nc1cccc(Cl)c1`: 110%. To `O=C(c1noc2c1CCCC2)N1CCc2ccccc2C1` belongs 97%. Next, `C#CCOCCOCCOCCNc1nc(N2CCN(C(=O)C([C@@H](C)CC)n3cc(C(N)COC(=O)C(F)(F)F)nn3)CC2)nc(N2CCN(C(=O)[C@H](Cc3ccc(O)cc3)n3cc(C(N)[C@H](C)CC)nn3)CC2)n1` (stereo partly specified): 120%. In the case of `CCOc1ccc(N/C=C/C(=O)c2ccccc2)cc1`, the binding response (% of control) is 109%.

As for `Cn1c(C(=O)NCCc2ccsc2)cc2c(=O)n(C)c3ccccc3c21`, the binding response (% of control) is 97%.

Regarding `Cc1ccc2c(C)c(C(=O)N(C)Cc3ccncn3)oc2c1C`, the binding response (% of control) is 98%. For the compound `O=C(NCCNc1ccccc1[N+](=O)[O-])c1ccccc1F`, the binding response (% of control) was 105%. `CCOC(=O)CSc1nc2ccc(C)cc2n2cnnc12`: the binding response (% of control) is 96%. Regarding `CCC(C(=O)OCCN(CC)CC)c1ccccc1` (stereo unspecified), the binding response (% of control) is 101%. As for `CCOc1ccc(NC(=O)Nc2ccc(N(C)C(C)=O)cc2)cc1`, the binding response (% of control) is 97%. Consider `O=C(OCC1O[C@@H](OC(=O)c2cc(O)c(O)c(O)c2)[C@@H](OC(=O)c2cc(O)c(O)c(O)c2)[C@@H](OC(=O)c2cc(O)c(O)c(O)c2)[C@@H]1OC(=O)c1cc(O)c(O)c(O)c1)c1cc(O)c(O)c(O)c1` (stereo partly specified), for which the binding response (% of control) was 62% [inhibitor] (active). Next, `CCOc1ccc2nc(N(CCN(C)C)C(=O)c3ccc4ccccc4c3)sc2c1`: 129%; `Cc1ccccc1N(C(=O)CNC(=O)c1cccs1)C(C(=O)NC1CCCC1)c1ccncc1` (stereo unspecified): 98%. Regarding `Cn1c(SCc2nc3ccccc3s2)nnc1-c1ccc2c(c1)OCO2`, the binding response (% of control) is 30% [inhibitor] (active). `Cc1cc(=O)[nH]c(SCc2cc(Cl)ccc2OC(F)F)n1`: the binding response (% of control) was 106%. On to `C#CCOCCOCCOCCNc1nc(N2CCN(C(=O)[C@H](Cc3ccc(O)cc3)n3cc(C(N)CC(C)C)nn3)CC2)nc(N2CCN(C(=O)[C@H](CCC(=O)O)n3cc(C(N)[C@H](C)CC)nn3)CC2)n1` (stereo partly specified), for which the binding response (% of control) was 106%. To `CCN(CC)CCC(c1ccc2c(c1)OCO2)c1c(OC)cc(OC)c2c(-c3ccccc3)cc(=O)oc12` (stereo unspecified) belongs 137% (active).

Values taken from PubChem BioAssay AID1531 (NMMLSC, 2009).
